Structures are written as SMILES. Activity calls are given as the source filed them. The calls were made as follows: active = hit-call score of the fitted dose curve at least 0.9, where 1 is the maximum; inconclusive = response in the unintended direction; inactive = score below 0.9.

Broadly, the AC50 is the concentration giving half of the maximal activity seen.

rat CYP2C11, Cyp2c11 (gene 29277), sequence (P08683 whole entry, looked up): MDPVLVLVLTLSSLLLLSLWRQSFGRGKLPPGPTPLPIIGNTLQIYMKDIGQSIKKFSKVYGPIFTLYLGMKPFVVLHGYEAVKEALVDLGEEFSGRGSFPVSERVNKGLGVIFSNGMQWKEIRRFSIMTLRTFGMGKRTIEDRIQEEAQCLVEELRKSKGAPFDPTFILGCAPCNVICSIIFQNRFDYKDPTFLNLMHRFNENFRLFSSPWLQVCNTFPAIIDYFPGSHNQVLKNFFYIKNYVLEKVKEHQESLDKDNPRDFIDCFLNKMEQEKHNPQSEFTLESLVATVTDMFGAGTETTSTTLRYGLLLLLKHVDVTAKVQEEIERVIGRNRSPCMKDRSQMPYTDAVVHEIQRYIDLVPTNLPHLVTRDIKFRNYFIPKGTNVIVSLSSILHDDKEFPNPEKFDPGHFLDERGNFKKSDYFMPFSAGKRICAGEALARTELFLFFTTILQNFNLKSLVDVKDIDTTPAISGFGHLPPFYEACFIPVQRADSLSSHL

The assay has as its target rat CYP2C11, Cyp2c11 (gene 29277) (UniProt P08683). Kind of assay: NVS_ADME_rCYP2C11: NovaScreen (NVS) CYP450-related Enzyme Activity (ADME) Assay for rat CYP2C11 (AID 2283118). As for the experimental part:
NVS_ADME_rCYP2C11 is a biochemical, single-readout assay that uses extracted gene-proteins in a cell-free assay. Measurements were taken 0.33 hour after chemical dosing in a 96-well plate.NVS_ADME_rCYP2C11 is one of one assay component(s) measured or calculated from the NVS_ADME_rCYP2C11 assay. It is designed to make measurements of enzyme activity, a form of enzyme reporter, as detected with fluorescence intensity signals by Fluorescence technology.Data from the assay component NVS_ADME_rCYP2C11 was analyzed into 1 assay endpoint. This assay endpoint, NVS_ADME_rCYP2C11, was analyzed in the positive analysis fitting direction relative to Acetonitrile as the negative control and baseline of activity. Using a type of enzyme reporter, loss-of-signal activity can be used to understand changes in the enzymatic activity as they relate to the gene Cyp2c11. Furthermore, this assay endpoint can be referred to as a primary readout, because this assay has produced multiple assay endpoints where this one serves a enzymatic activity function. To generalize the intended target to other relatable targets, this assay endpoint is annotated to the cyp intended target family, where the subfamily is xenobiotic metabolism.
Binding assays used specific radioligands (tritiated, iodinated) with non-radioactive competitive displacement ligands in agonist or antagonist protocols (as indicated) and various reference compounds and inhibitors to titrate specific binding to receptors and transporters. Most enzyme assays (CYPs, kinases, phosphatases, proteases, HDACs) used recombinant protein and specific substrates (fluorescence mostly, some colorimetric and radioactive) and inhibitors, followed by a biochemical separation of substrate and product. All assays for the biochemical HTS were initially run in duplicate at a single concentration (10 uM for CYP450 assays and 25 uM for all others). […] Each assay was run with positive and negative controls, and concurrent controls on every plate. The follow-up (secondary) screen tested active chemical-pairs in concentration series, as well as a few additional assays not tested in the primary screen, some selected negative inactives, and several cases re-run in the concentration series for confirmatory purposes.
`CCCOCC(=Nc1ccc(Cl)cc1C(F)(F)F)n1ccnc1`: the concentration at half-maximal activity (AC50) is 0.798 µM (active).
In the case of `C=C(C)[C@H]1Cc2c(ccc3c2O[C@@H]2COc4cc(OC)c(OC)cc4[C@@H]2C3=O)O1`, the AC50 was 5.05 µM (active).
On to `CCOP(=S)(OCC)Oc1ccc2c(C)c(Cl)c(=O)oc2c1`, for which the AC50 is 1.2 µM (active).
As to `CC(C1CC1)C(O)(Cn1cncn1)c1ccc(Cl)cc1` (stereo not drawn), the AC50 was 1.69 µM (active).
For the molecule `CCOP(=S)(OCC)Oc1ccc([N+](=O)[O-])cc1`, the AC50 is 2.93 µM (active).
Regarding `CCOP(=O)(NC(C)C)Oc1ccc(SC)c(C)c1` (stereo not drawn), the AC50 is 6.43 µM (active).
With `C#CCC1=C(C)C(OC(=O)C2C(C=C(C)C)C2(C)C)CC1=O` (stereo not drawn), the call was inactive.
With `CCOC(=O)CC(SP(=O)(OC)OC)C(=O)OCC` (stereo not drawn), the AC50 is 8.37 µM (active).
As to `CCOP(=O)(SC(C)CC)N1CCSC1=O` (stereo not drawn), the AC50 was 3.88 µM (active).
Turning to `CCCSP(=O)(OCC)Oc1ccc(Br)cc1Cl` (stereo not drawn), the half-maximal activity concentration (AC50) is 0.226 µM (active).
As to `O=[N+]([O-])c1cc(C(F)(F)F)c(Cl)c([N+](=O)[O-])c1Nc1ncc(C(F)(F)F)cc1Cl`, the AC50 is 2.91 µM (active).
The same measure, in the same setting: the result for `C[Si](Cn1cncn1)(c1ccc(F)cc1)c1ccc(F)cc1` reads 0.25 µM (active); that for `FC(F)C(F)(F)OCC(Cn1cncn1)c1ccc(Cl)cc1Cl` (stereo not drawn), 0.732 µM (active).

Source of the values: PubChem BioAssay (EPA / NIEHS).
